Results on 39 compounds are retold here after PubChem BioAssay (NCI).

Assay [1] can be described thus: NCI Yeast Anticancer Drug Screen. Data for the rad50 strain (AID 155).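 Further: 0% = growth of vehicle-only cultures of the same strain.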 As to conditions: S. cerevisiae rad50 strain growth inhibition; at 50.0 µM; active compounds read high. The procedure, abridged: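 Growth of the mutant yeast was measured after compound exposure and referenced to vehicle-treated cultures.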
The nature of assay [2]: NCI Yeast Anticancer Drug Screen. Data for the mec2-1 strain (AID 157). The note with it: S. cerevisiae mec2-1 strain, at 50.0 µM, active compounds read high. A digest of the protocol:
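Test agents were screened against the mec2-1 yeast strain, with defined DNA repair or cell cycle alteration. Growth was scored as inhibition against vehicle-only controls.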

Assay [3] is described as follows: NCI Yeast Anticancer Drug Screen. Data for the sgs1 mgt1 strain (AID 161).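 Further: 0% = growth of cultures given vehicle only.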 The note with it: S. cerevisiae sgs1 mgt1 strain, at 50.0 µM, active compounds read high. A digest of the protocol: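 Mutant yeast exposed to compound; growth scored against vehicle-only wells.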
Assay [4] in a line: NCI Yeast Anticancer Drug Screen. Data for the cln2 rad14 strain (AID 165).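 Further: 0% = growth equal to vehicle treated cultures.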 As to conditions: S. cerevisiae cln2 rad14 strain, at 50.0 µM, active compounds read high. A digest of the protocol:
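Growth of compound-exposed yeast (cln2 rad14 genotype) measured and expressed as inhibition relative to vehicle.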

A short description of assay [5]: NCI Yeast Anticancer Drug Screen. Data for the bub3 strain (AID 167). As to conditions: S. cerevisiae bub3 mutant strain, at 50.0 µM, active compounds read high. A digest of the protocol:
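Whole-cell yeast assay. The mutant strain was incubated with compounds, and growth inhibition was determined by comparison with vehicle-treated cells.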

Assay [6] can be described thus: NCI Yeast Anticancer Drug Screen. Data for the mlh1 rad18 strain (AID 175). The note with it: S. cerevisiae mlh1 rad18 strain growth inhibition; at 50.0 µM; active compounds read high. A digest of the protocol:
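In this whole-cell yeast screen, a strain with altered DNA damage repair is challenged with compound, and its growth is measured against matched vehicle-treated controls.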

The panel holds about 79,000 compounds, 15% with a hit somewhere; the sample as a whole holds those more often. Values without a mark were called inactive. The source made the active and inactive calls. No stated cut-off is given here; in the data, active means growth inhibition above about 70%; inactive means the rest.

On to `C=C(c1ccccc1)N1N=NC2CCOC21` (centres undefined), for which the growth inhibition is -4.25% in assay [1]; -10% in assay [2]; 4.2% in assay [3]; -20.6% in assay [4]; -16.8% in assay [5]; -8.65% in assay [6].
As to `N#CC1OC1c1ccccn1` (centres undefined), the growth inhibition in assay [1] was -6.25%; in assay [2], 7.05%; in assay [3] it was -12.3%; in assay [4] it was 9.05%; in assay [5], 5.35%; in assay [6], -21.6%.
Take `CCN(CC)C(=O)Cn1c(C)cc2ccccc21`: the growth inhibition is -18.1% in assay [1]; -18.1% in assay [2]; 7.9% in assay [3]; -2.75% in assay [4]; 8% in assay [5]; -13.6% in assay [6].
Turning to `CN1CCCC(C(O)c2ccccc2)S1(=O)=O` (centres undefined), the growth inhibition in assay [1] was 17.2%; in assay [2] it was 23.4%; in assay [3], -1.3%; in assay [4], 9.65%; in assay [5], 29.4%; in assay [6], 14.3%.
For `O=C(O)c1ccccc1Nc1ccccc1`, the growth inhibition in assay [1] was 5.75%; in assay [2], -22.1%; in assay [3], 3.8%; in assay [4], -22.4%; in assay [5], -0.75%; in assay [6], -10%.
Consider `O=[N+]([O-])c1cc(C=NCCCCCCN=Cc2ccc(Cl)c([N+](=O)[O-])c2)ccc1Cl`, for which the growth inhibition was 6.9% in assay [1]; -3.85% in assay [2]; -9.75% in assay [3]; -19.3% in assay [4]; 4.35% in assay [5]; -0.9% in assay [6].
`CC1(C)CN(Cc2ccccc2)C(C)(C)CN1`: the growth inhibition in assay [1] was -5.85%; in assay [2] it was -6.65%; in assay [3] it was -6.4%; in assay [4] it was -54.6%; in assay [5] it was -10.5%; in assay [6], -4.65%.
Consider `COc1ccc(Cc2cc(N=NC(N)=O)c(C)cc2O)cc1`, for which the growth inhibition in assay [1] is -7.35%; in assay [2] it was -5.65%; in assay [3], -2.55%; in assay [4], 1.75%; in assay [5], 3.5%; in assay [6] it was 4.55%.
For the compound `O=C(C[n+]1cccc(Cl)c1)c1cccc([N+](=O)[O-])c1`, the growth inhibition in assay [1] is -25.7%; in assay [2] it was -7.2%; in assay [3] it was -9.25%; in assay [4], -3.8%; in assay [5], 4.55%; in assay [6] it was -5%.
With `COc1cccc(C2c3cc4c(cc3OC(N3CCCCC3)C2C)OCO4)c1O` (centres undefined), the growth inhibition was -22.5% in assay [1]; -31.1% in assay [2]; 0.15% in assay [3]; 18.9% in assay [4]; -2.5% in assay [5]; 0.1% in assay [6].
With `COc1ccc2cc1Oc1cc3c(cc1OC)CC[N+](C)(C)C3Cc1ccc(cc1)Oc1c(OC)c(OC)cc3c1C(C2)[N+](C)(C)CC3` (centres undefined), the growth inhibition is -29.4% in assay [1]; -16.4% in assay [2]; -46.2% in assay [3]; 10.8% in assay [4]; -22.9% in assay [5]; -19.3% in assay [6].
As to `CCOc1ccccc1C(=O)O`, the growth inhibition was 13.2% in assay [1]; 6% in assay [2]; 14.2% in assay [3]; 11.4% in assay [4]; -12.1% in assay [5]; 11.4% in assay [6].
Consider `CCCCCCCCCCCCCCCC(C)O` (centres undefined), for which the growth inhibition in assay [1] was -45.8%; in assay [2], -35.8%; in assay [3], -20.1%; in assay [4], -35.6%; in assay [5], -43.5%; in assay [6], -34.8%.
Take `N#CC12CCC(CC1)CC2Cl` (centres undefined): the growth inhibition in assay [1] was -15.7%; in assay [2], 8.45%; in assay [3] it was 0.95%; in assay [4] it was 4.4%; in assay [5], 1.5%; in assay [6], -12.7%.
In the case of `Nc1ncnc2c1ncn2C1OC(C(O)CO)C(O)C1N` (centres undefined), the growth inhibition is -15.7% in assay [1]; -0.3% in assay [2]; -13.7% in assay [3]; -14.8% in assay [4]; 0.55% in assay [5]; -23.6% in assay [6].
`COc1c(NC(=O)c2ccc([N+](=O)[O-])cc2)cccc1[N+](=O)[O-]`: the growth inhibition was 0.45% in assay [1]; 14.3% in assay [2]; 5.1% in assay [3]; -0.2% in assay [4]; 32.2% in assay [5]; 20.4% in assay [6].
With `O=C(Nc1ccc([N+](=O)[O-])cc1)c1cc(N2CCOCC2)ccn1`, the growth inhibition in assay [1] is 38%; in assay [2] it was 16.6%; in assay [3], 21.6%; in assay [4], 15.6%; in assay [5], 2.15%; in assay [6], 25.6%.
With `COc1cccc2c1ccc1nonc12`, the growth inhibition in assay [1] was 0.05%; in assay [2], -4.1%; in assay [3], -2.25%; in assay [4], -50%; in assay [5], -19.1%; in assay [6] it was 2.2%.
For the compound `CC1(C)C(CC(=O)O)CCCC1CC(=O)O` (centres undefined), the growth inhibition in assay [1] is 12.2%; in assay [2], 0.95%; in assay [3], 4.15%; in assay [4], 2.15%; in assay [5], -11.4%; in assay [6] it was 49.2%.
Regarding `CCC(C(O)c1ccc(Cl)cc1)C(O)(C(F)(F)F)C(F)(F)F` (centres undefined), the growth inhibition in assay [1] is 99.4% (active); in assay [2], 99.5% (active); in assay [3], 99.6% (active); in assay [4], 99.5% (active); in assay [5], 99.3% (active); in assay [6] it was 99.4% (active).
As for `CCCCCCCc1c(C)c2ccc(OC)cc2[nH]c1=O`, the growth inhibition was -9.8% in assay [1]; -29.1% in assay [2]; -5.8% in assay [3]; -5% in assay [4]; -6.85% in assay [5]; -5.15% in assay [6].
Turning to `Fc1cccc2cccnc12`, the growth inhibition was 0.05% in assay [1]; -4.45% in assay [2]; 11.2% in assay [3]; 5.65% in assay [4]; 12.7% in assay [5]; 7.4% in assay [6].
Regarding `OCC1CC(c2ccccc2)=NO1` (centres undefined), the growth inhibition in assay [1] is -19.9%; in assay [2], -11.1%; in assay [3], -11.2%; in assay [4], -20.2%; in assay [5] it was -3.9%; in assay [6], -17.6%.
Regarding `CC(=O)c1c(O)ccc2c(C)cc(=O)oc12`, the growth inhibition in assay [1] was 37.5%; in assay [2], 18.8%; in assay [3], 7.4%; in assay [4], 3.1%; in assay [5], 26.9%; in assay [6], 15.8%.
Turning to `Cc1cc(C)c(C)c(C)c1C`, the growth inhibition was 17.6% in assay [1]; -8.15% in assay [2]; 14.8% in assay [3]; 2.55% in assay [4]; -3.6% in assay [5]; 20.6% in assay [6].
With `NC(=O)C1CCCNC1` (centres undefined), the growth inhibition in assay [1] is -6.6%; in assay [2] it was -6.65%; in assay [3] it was -10.4%; in assay [4] it was -13.6%; in assay [5], 15.6%; in assay [6], 6.85%.
On to `COc1ccc(NC(=O)Nc2cc(Cl)ccc2C)c(Cl)c1`, for which the growth inhibition in assay [1] was 0.7%; in assay [2], 36%; in assay [3], 29.8%; in assay [4] it was -3.35%; in assay [5], 30.4%; in assay [6], 29.9%.
Consider `CCC(O)C(C)CO` (centres undefined), for which the growth inhibition is 11.8% in assay [1]; 5.05% in assay [2]; 19.3% in assay [3]; -72.8% in assay [4]; 7.8% in assay [5]; -46.9% in assay [6].
As for `CN(C)C=Nc1ccc(F)cc1`, the growth inhibition in assay [1] is -16.1%; in assay [2], -5.6%; in assay [3], -11.4%; in assay [4] it was -20.1%; in assay [5], -1.8%; in assay [6], -2.1%.
For `O=S(=O)([O-])[O-].O=c1[nH]cnc2nc[n-]c12.[OH3+].[OH3+].[Zn+2]`, the growth inhibition in assay [1] is -26.8%; in assay [2], -29.2%; in assay [3] it was -20.6%; in assay [4], -7.9%; in assay [5], -30.9%; in assay [6] it was -36.2%.
For the compound `COC(=O)CCC(=O)c1ccc(OC)cc1`, the growth inhibition in assay [1] is 4.7%; in assay [2], -6.5%; in assay [3], 3.35%; in assay [4] it was -0.95%; in assay [5] it was 10.2%; in assay [6] it was 2.45%.
For `c1ccc(-c2nnsc2-c2ccccc2)cc1`, the growth inhibition was 17.5% in assay [1]; -4.35% in assay [2]; 27.6% in assay [3]; 10.8% in assay [4]; -3.9% in assay [5]; 20.4% in assay [6].
For the compound `N#CC1C=Cc2ccccc2N1C(=O)Oc1ccccc1` (centres undefined), the growth inhibition in assay [1] was 1.5%; in assay [2], 14.3%; in assay [3], 10.6%; in assay [4], 18.6%; in assay [5] it was -7.8%; in assay [6] it was 16.6%.
In the case of `CC(C)=CCC(C)c1ccncc1` (centres undefined), the growth inhibition in assay [1] was 1.9%; in assay [2] it was -9.15%; in assay [3], 9.45%; in assay [4], -9.05%; in assay [5] it was 15%; in assay [6], 7.4%.
On to `COC(=O)/C(=N/NC(C)(C)C)C(C(=O)C=C(C)C)C(=O)C(=O)Nc1ccc(Cl)cc1C` (centres undefined), for which the growth inhibition in assay [1] was 2.2%; in assay [2] it was -1.55%; in assay [3], -11.2%; in assay [4], -28.9%; in assay [5] it was -0.7%; in assay [6], 0.8%.
On to `N#C/C(=C\c1ccc(Cl)cc1)c1nc2ccccc2c(=O)[nH]1`, for which the growth inhibition was 12.2% in assay [1]; 17.9% in assay [2]; -14.5% in assay [3]; 5.7% in assay [4]; 1.8% in assay [5]; -53.2% in assay [6].
Turning to `CCOCC(=O)NC1Cc2cc(OC)c(OC)cc2C1O` (centres undefined), the growth inhibition was -29.8% in assay [1]; -6.2% in assay [2]; 0.1% in assay [3]; -17.1% in assay [4]; 2.15% in assay [5]; 15.6% in assay [6].
For `CCCCN(CCCC)C(=O)C(=O)C(C#N)c1ccc(C)cc1` (centres undefined), the growth inhibition in assay [1] is -7%; in assay [2] it was -0.8%; in assay [3], 6.15%; in assay [4], 17.6%; in assay [5], 20.7%; in assay [6], -9.3%.
`COC(=O)c1c2c(cc3nc4ccccc4nc13)OCO2`: the growth inhibition in assay [1] was 26.4%; in assay [2] it was 9.75%; in assay [3] it was 12.8%; in assay [4], -1.8%; in assay [5], 16.9%; in assay [6] it was 21.6%.
